Sampled rows, rich in hits. Any-hit rate of the full collection: about 1.4%.
EP2 mod = EP2 receptor (human) modulation | induction, % at 25 µM | P43116 | 260,000 compounds, 0.83% hits | EP2-expressing cells, cAMP HTRF FRET, PGE2 co-stimulation;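 active means compounds whose cAMP rise, as percent of the full-agonist control response, exceeds 60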;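 further: rat C6 glioma line stably carrying human EP2 under a CMV promoter; the protocol text gives 20 µM as final concentration; 100% = response of wells given 1 µM PGE2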
Target sequence (P43116 whole entry, looked up): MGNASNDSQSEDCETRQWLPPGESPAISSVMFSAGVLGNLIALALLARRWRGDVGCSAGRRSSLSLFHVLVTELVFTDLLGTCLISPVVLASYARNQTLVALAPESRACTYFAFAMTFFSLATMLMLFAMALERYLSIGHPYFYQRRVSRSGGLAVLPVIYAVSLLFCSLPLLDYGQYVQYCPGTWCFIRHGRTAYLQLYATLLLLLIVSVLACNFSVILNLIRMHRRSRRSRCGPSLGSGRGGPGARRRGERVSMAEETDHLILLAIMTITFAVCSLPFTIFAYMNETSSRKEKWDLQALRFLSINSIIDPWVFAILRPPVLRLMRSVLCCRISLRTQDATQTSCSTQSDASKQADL
HSV augment = HSV replication enhancement; 220,000 compounds, 0.005% hits; HSV replication augmentation in cells, fold increase; AID 1956; maximum fold increase; in the data active means maximum fold increase above about 1.5; tested in PC3 cells
EP2 antag = inhibitors of human EP2 prostaglandin E2 receptor. C6 glioma cells expressing human EP2, cAMP TR-FRET; cells stimulated with saturating PGE2. P43116. inhibition, % at 25 µM. 260,000 compounds, 0.52% hits;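 active means percent inhibition above 40 after rounding to a whole number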;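 further: rat C6 glioma host cells with rolipram phosphodiesterase inhibitor present; the protocol text gives 20 µM as final concentration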
Furin inh = blocks human furin protease activity; P09958; purified furin, fluorogenic substrate cleavage; inhibition, % at 20 µM or 30 µM; 220,000 compounds, 0.061% hits; in the data active means inhibition above about 25%
Pf gametocyte = inhibitors of late stage P. falciparum gametocyte viability. inhibition, % at 10.9 µM. P. falciparum stage V gametocytes, ATP luminescence, 24 h. 150,000 compounds, 0.065% hits;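 active means inhibition above the mean plus 3 SD of compounds within the control limits, set per campaign, cut at about 38% in these data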;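 further: 0% = DMSO wells and 100% = medium only without gametocytes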
* = called active by the depositor; i = inactive; · = no result shown; ! = not confirmed by another sample.

SMILES	EP2 mod	HSV augment	EP2 antag	Furin inh	Pf gametocyte
N=C(N)S[C@@H]1c2ccccc2-c2cc([N+](=O)[O-])ccc21	-51	·	48*	·	·
Cc1cc(C(=O)N2CCCCCC2)cs1	9	i	6	-25	·
CSc1cccc(NC(=O)C2CCN(S(=O)(=O)c3ccc(Cl)cc3)CC2)c1	-105	·	9	·	·
CN(C)c1ccc(/C=C/c2ccc3ccccc3[n+]2C)cc1	-25	i	100*	-1	23
O=C(O)CSc1ncnc2c1sc1nc(-c3ccccc3)c3c(c12)CCC3	70*	i	7	-10	2
O=C1c2ccccc2C(=O)c2c1cccc2-n1nnc2ccccc21	19	i	2	-17	4
CCCNC(=O)C1(CC2CC(c3ccccc3)=NO2)CCN(C(=O)c2ccccc2)CC1 (centres undefined)	·	·	·	·	-11
C=CCOc1ccc(CNc2ccc3[nH]c(=O)[nH]c3c2)cc1OCC	12	i	12	-26	·
O=C(CN1C(=O)c2cccc3cccc1c23)Nc1ccccc1C(=O)NC1CCCCC1	76*	·	10	·	·
COc1ccc(-c2noc(CCCc3ccccc3)n2)cc1OC	27	i	5	-18	·
C=CCNc1nc(N)c(C(=O)Nc2cc(C)on2)s1	-4	·	46*	10	·
C[N@@+]1(Cc2ccc(Cl)c(Cl)c2)CCC[C@@H]1c1ccc[n+](Cc2ccc(Cl)c(Cl)c2)c1	-1	·	50*	·	·
O=S(=O)(Cc1ccccc1)N1CCn2c(nc3ccccc32)C1	-12	i	9	-19	·
C/C(N[O-])=C(\C)[N+]([O-])=[Co].CC(=N\[O-])/C(C)=N/[O-].C[CH-][C@@H](C)O.c1ccncc1	21	·	42*	·	·
O=C(Nc1ccc(NC(=O)C2CC2)nc1)c1ccccn1	-1	i	41*	-15	·
O=C1/C(=C/c2cccnc2)Sc2ccccc21	-34	i	49*	-4	·
Cc1nc(-c2ccccc2)cc(=O)[nH]1	12	i	9	-8	·
O=c1oc2ccccc2c2c1nnn2C1CCN(Cc2ccccc2)CC1	-91	·	74*	·	·
Cc1ccc2nc(/C(C#N)=C/c3cn[nH]c3-c3ccc(F)cc3)[nH]c2c1	-16	i	5	28*	·
CC1=CC(=O)C2C(C)(C)CCC[C@]2(C)[C@@]1(O)CCc1ccoc1 (some centres undefined)	14	·	10	·	·
NC(=O)CC(NC(=O)c1ccccc1)c1ccc(NCc2ccc(F)cc2)c([N+](=O)[O-])c1 (centres undefined)	-34	i	15	-27	·
c1ccc(-c2nc(N3CCOCC3)c3ccccc3n2)nc1	3	i	11	-5	·
CC1(C)CC(=O)C(/C=N/n2cnc3ccccc3c2=O)=C(O)C1	-4	i	5	79*	·
CCc1ccc2[nH]c(=O)c(C(c3nnnn3C(C)(C)C)N3CCN(c4ccccc4F)CC3)cc2c1 (centres undefined)	74*	·	11	·	·
NC(=O)CC(NC(=O)c1ccc(Br)cc1)c1ccc(NCc2ccc(F)cc2)c([N+](=O)[O-])c1 (centres undefined)	-36	i	51*	-35	4
SMILES	EP2 mod	HSV augment	EP2 antag	Furin inh	Pf gametocyte
CCOC(=O)c1cc2sccc2n1Cc1cccc(F)c1	85*	·	9	·	·
CCOC(=O)c1sc2ccccc2c1OC(=O)c1ccccc1	65*	i	12	-15	7
O=C(C[C@@H](C(=O)O)N1CCOCC1)c1ccccc1	26	·	13	·	·
COc1ccc(C2CC(C(F)(F)F)n3nc(C(=O)O)cc3N2)cc1OC (centres undefined)	62*	i	6	-18	2
C=C(C)Cn1c(SCCC)nc2ccccc2c1=O	94*	·	14	·	·
CCN(CC)CCCOC(=O)C(c1ccccc1)c1ccccc1	-30	i	12	-11	·
COc1ccc(CN(Cc2cc3ccc(C)cc3[nH]c2=O)C(=O)Nc2ccccc2OC)cc1	-1	·	14	·	·
Cc1cc(C)c(C#N)c(Oc2ccccc2)n1	24	i	13	-14	-3
Cc1ccc(N2CC(C(=O)NC3CCCC3)CC2=O)cc1 (centres undefined)	-30	·	50*	·	·
Clc1cccc(-c2nn3c(Cn4cnc5ccccc54)nnc3s2)c1	-21	i	5	34*	·
CCOc1ccccc1NC(=O)c1ccccc1N(C)S(=O)(=O)c1ccc(C)cc1	·	·	·	·	-13
COc1ccc(CCNc2nc(N3CCCCC3)nc(N3CCCCC3)n2)cc1OC	61*	i	16	-15	-45
Cc1cc2cc(C(c3nnnn3C(C)(C)C)N3CCN(Cc4ccccc4)CC3)c(=O)[nH]c2cc1C (centres undefined)	11	·	91*	·	·
CCC(c1nnnn1C1CCCCC1)N(Cc1ccco1)Cc1cc2c(C)ccc(C)c2[nH]c1=O (centres undefined)	76*	·	13	·	·
Cc1nc2ccc(S(=O)(=O)Nc3ccc(-c4nc5cccnc5s4)cc3)cc2s1	-20	·	8	-17	·
Nc1nc(SCC(=O)c2ccc(Oc3ccccc3)cc2)n[nH]1	-7	i	6	-9	-7
Cc1ccc2nc(-c3ccc(SCC(=O)NC4CCCCC4)nc3)[nH]c2c1	-56	·	17	·	·
COC(=O)c1ccccc1NC(=O)N[C@@H](C)C(=O)OC	27	i	6	-12	·
Cc1ccc(-c2oc3ccccc3c(=O)c2O)cc1	-15	i	17	-16	·
c1ccc(-c2nc(N3CCCCCC3)c3ccccc3n2)nc1	61*	i	10	11	14
CC(C)c1nc(SCC(=O)c2ccc(F)cc2)c2ccccc2n1	63*	i	8	-18	·
CC1CC(C)CN(C(=O)/C(=C\c2ccccc2)c2ccccc2)C1 (centres undefined)	63*	i	2	-2	-1
Nc1cc(Cl)ccc1Oc1ccccc1	39	i	6	-7	·
O=C(Nc1nnc(-c2ccccc2Cl)o1)c1nc2ccccc2s1	-61	i	91*	-20	·
CC(C)[C@@H]1OC(=O)C=CC=CC=CC=CC=CC[C@@H](O)[C@H](C)[C@@H](O)C[C@H](O)C[C@H](O)C[C@H](O)C[C@H](O)C[C@H](O)C[C@H](O)C=C[C@@H]1C	-6	·	49*	·	·
SMILES	EP2 mod	HSV augment	EP2 antag	Furin inh	Pf gametocyte
CCC(c1nnnn1C1CCCCC1)N(Cc1ccc(C)cc1)Cc1cc2c(C)ccc(C)c2[nH]c1=O (centres undefined)	29	·	6	·	·
O=c1c2cc(N3CCOCC3)ccc2[nH]c(=S)n1Cc1cccc(Cl)c1	21	i	10	-9	5
O=C(Nc1nc2c(s1)CCCC2)c1ccc(Br)s1	-11	i	6	-15	·
CCOC(=O)c1c(NC(=O)Cn2c(C)nc3ccccc32)sc2c1CCC2	43	i	12	-18	23
NC(=O)CC(NC(=O)c1ccc(Br)cc1)c1ccc(NCc2ccc(F)c(F)c2)c([N+](=O)[O-])c1 (centres undefined)	-16	i	43*	-23	·
O=C1c2ccccc2-c2ccc(N=[N+]([O-])c3ccc4c(c3)C(=O)c3ccccc3-4)cc21	0	·	51*	·	·
